Compound activity: PubChem, National Center for Advancing Translational Sciences (NCATS)
D1 potentiator: Potentiators of Human D1 Dopamine Receptor: qHTS. D(1A) dopamine receptor (Homo sapiens), P21728. actives 0.036% (n = 360,000). potentiation, % at 10 µM. HEK293 TREx D1 cells, calcium flux, dopamine EC20 potentiation. AID 504651, 2011; in the data active = potentiation above about 30%; note: 0% is about no effect
ERG-DNA inh: qHTS for Small Molecule Inhibitors of the ERG Ets/DNA interaction | actives 0.028% (n = 370,000) | Potency, µM (highest dose often 76.9 µM), for the others: top-dose FP activity, negative = inhibition, most hits filed as inhibitors | AID 624246, 2012 | fluorescence polarization, His-ERG Ets domain / labelled DNA; active = well fitted inhibition curve with a large enough effect in the polarisation, with a control signal flat; inconclusive = small, poorly fitted or top-dose-only effect, or effect the other way, or a change in a side signal; inactive = no such curve, though single readings can be large or run the other way; the % refers to the polarisation;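 note: polarization taken with two DNA probes labelled with fluorescein and Texas red; potency is the fitted concentration of half-maximal effect; % of control where 0% means no effect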
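His-tagged ERG Ets domain (1 uM in the protein solution; 300mM KCl, 50mM Tris-HCl, 1mM EDTA, 1mM DTT, pH 7.5) received compound, then a probe mix of 5 nM fluorescein-DNA and 100nM Texas-615-DNA. Fluorescence polarization was read for both dyes.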
D3 antag: qHTS of D3 Dopamine Receptor Antagonist: qHTS | D3R cells, DiscoveRx beta-arrestin luminescence, antagonist mode; active compounds read low | actives 2.5% (n = 360,000) | AID 652054, 2013 | D(3) dopamine receptor (Homo sapiens), P35462 | max response, negative = inhibition, %; in the data active = max response below about -50%; inconclusive = no clear call, values can overlap the other calls; note: % is set by controls: 0 for no effect and ±100 for the full control effect
Target sequence (P35462 whole entry, looked up): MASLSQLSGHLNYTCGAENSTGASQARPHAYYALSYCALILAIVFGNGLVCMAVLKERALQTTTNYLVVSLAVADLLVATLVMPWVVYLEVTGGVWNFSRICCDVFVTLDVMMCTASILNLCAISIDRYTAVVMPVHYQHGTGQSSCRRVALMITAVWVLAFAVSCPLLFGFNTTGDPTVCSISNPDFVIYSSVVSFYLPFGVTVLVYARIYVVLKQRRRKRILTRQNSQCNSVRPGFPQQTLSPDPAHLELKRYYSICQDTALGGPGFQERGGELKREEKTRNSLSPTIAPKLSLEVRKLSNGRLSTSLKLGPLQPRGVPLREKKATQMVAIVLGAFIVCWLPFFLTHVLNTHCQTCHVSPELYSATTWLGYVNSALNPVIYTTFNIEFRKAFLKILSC
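Cells plated overnight at 1500 cells/well, then exposed to library compounds with dopamine controls for 90 minutes at 37 degrees C. DiscoveRx reagent added for 30–60 minutes at room temperature; luminescence read, quantitative HTS format.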
D1 antag: Antagonist of Human D 1 Dopamine Receptor: qHTS; HEK293 TREx D1 cells, calcium flux, dopamine EC80; active compounds read low; AID 504652, 2011; D(1A) dopamine receptor (Homo sapiens), P21728; actives 3.2% (n = 360,000); activity change, negative = inhibition, % at 10 µM; in the data active = activity change below about -30%; note: % is set by controls: 0 for no effect and ±100 for the full control effect
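Tetracycline-induced HEK293 Trex D1 cells, force-coupled to calcium, dye-loaded; compounds added and read 180 s, then EC80 dopamine added and calcium flux tracked kinetically another 180 s.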
DRD3 agonist: qHTS of D3 Dopamine Receptor Agonist: qHTS; D3R DiscoveRx beta-arrestin cells, luminescence, 90 min; max activation, %; AID 652048, 2013; actives 0.58% (n = 410,000); D(3) dopamine receptor (Homo sapiens), P35462; in the data active = max activation above about 30%; note: 0% is about no effect
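Agonist mode: compounds and dopamine controls were applied to plated cells for 90 min at 37 degrees C after an overnight attachment at 1500 cells/well. Luminescent read-out followed 30 - 60 minutes at room temperature with DiscoveRx detection reagent.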
D1 agonist: Allosteric Agonists of the Human D1 Dopamine Receptor: qHTS | actives 1% (n = 360,000) | AID 504660, 2011 | D(1A) dopamine receptor (Homo sapiens), P21728 | HEK293 T-REx D1 cells, calcium flux, agonist mode | activation, % at 2 µM; in the data active = activation above about 30%; note: 0% is about no effect
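Tetracycline-induced HEK293 TREx D1 cells, force-coupled to calcium signalling, were dye-loaded with a no-wash calcium kit. Compound was pin-added after a 10 s baseline. Fluorescence was read kinetically at 1 cycle/s for 180 s, with calcium rises flagged as agonism.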
* hit, by the source's call; ? = inconclusive; · = not tested or not shown; ! = not active in a repeat. Rows were chosen to be rich in hits. Some 6.1% of all compounds tested hit in one or more screens of this group.

SMILES | D1 potentiator | ERG-DNA inh | D3 antag | D1 antag | DRD3 agonist | D1 agonist
CCOC(=O)c1cnn(CCOC(=O)C(C)(C)C)c1NC(=O)C(C)(C)C | -4 | 13% | 23 | 9 | 12 | 2
CCCCn1c(N)c(N(CCC(C)C)C(=O)C2=NN(c3ccccc3)C(=O)CC2)c(=O)[nH]c1=O | 5 | -12% | -5 | -4 | 0 | 0
CCCNC(=O)C1(C)CCCN(C(=O)c2ccccc2OC)C1 (stereo not given) | · | · | -4 | · | 5 | ·
Cc1ccc(S(=O)(=O)N2CCOCC2)cc1NC(=O)CNCc1ccccn1 | -3 | -2% | 1 | -14 | 52* | 2
N/C(=N\O)c1cccc(CS(=O)(=O)c2ccccn2)c1 | 0 | -1% | 0 | -5 | -9 | 4
Cc1ccc(Cl)cc1-c1cc(C(=O)Nc2ccc(F)cc2)[nH]n1 | · | · | -85* | · | -18 | ·
CCN(CC)CCCNC(=O)CC1Sc2ccccc2NC1=O (stereo not given) | -4 | -5% | -51* | -12 | -1 | 2
COc1ccc(S(=O)(=O)N2CCOCC2)cc1C(=O)Nc1ccc(N2CCCCCC2)cc1 | · | -11% | 0 | · | 3 | ·
CC(=O)c1ccc(OCC(O)CN2CC(C)OC(C)C2)cc1 (stereo not given) | 6 | -1% | -55* | 7 | -2 | 0
CC(=O)Nc1ccc(NC(=O)COC(=O)c2ccccn2)cc1 | -2 | 0% | 4 | · | 9 | 1
CCN1CCN(Cc2ccc(OC)c(OCc3ccccc3)c2)CC1 | -4 | -6% | ? | 3 | -8 | 3
Cc1ccc(Sc2ccc(CN3CCCC3)cc2[N+](=O)[O-])cc1 | 2 | -7% | -79* | 21 | -20 | 3
Cc1ccc(N=C2NC(=O)/C(=C/c3cn(C)c4ccccc34)S2)cc1C | -2 | 26% | ? | -99* | -11 | 54*
CCOc1ccc(NS(=O)(=O)c2ccc3c(c2)CCN3C(C)=O)cc1 | -2 | 14% | 0 | -5 | -31 | 6
Cc1nc(-c2cc(C#N)c(Sc3ccc(Cl)cc3Cl)nc2C)cs1 | 0 | 3% | 4 | -8 | 14 | 20
COc1ccc(CN2CCN(Cc3ccc4ccccc4c3)CC2)cc1OC | -11 | -4% | -76* | -1 | -49 | 7
Cc1ccc(S(=O)(=O)N2CCOCC2)cc1C(=O)Nc1ccc(C(N)=O)cc1 | -10 | -2% | 1 | -32* | 8 | 3
Cc1sc2nc(SCC(=O)N3CCCC3)[nH]c(=O)c2c1C | 18 | 1% | -19 | -34* | -8 | -2
COc1ccc(N(C)S(=O)(=O)c2ccc3c(c2)CCN3C(=O)C2CC2)c(OC)c1 | -5 | -6% | 50 | 3 | -4 | 12
CCOC(=O)c1nnn(CC(=O)NC(=O)Nc2ccc(F)cc2)c1C(=O)OCC | -2 | 9% | 0 | -9 | 1 | 42*!
CN(C)C(CNC(=O)c1ccc(NC(=O)c2cccs2)cc1)c1ccccc1 (stereo not given) | -4 | 12% | -11 | -21 | -6 | 2
O=C1OC(c2ccccc2)=C/C1=C\N1CCOCC1 | -9 | 2% | ? | -8 | -8 | 1
CCN(CC)c1ccc(/C=C2\CCC(/C=N/NC(=O)c3ccc(=O)n(C)c3)=C2N2CCOCC2)cc1 | 7 | 9% | 0 | 13 | 12 | 74*
CCN(CC)S(=O)(=O)c1ccc(NC(=O)c2ccc(Cl)nc2)cc1 | 1 | -6% | -20 | -26 | -35 | 4
CN(C)c1ccc(CNC(=O)/C=C/[C@H]2O[C@@H](n3ccc(=O)[nH]c3=O)[C@H](O)[C@@H]2O)cc1 | · | · | 1 | · | 6 | ·
O=C(O)c1ccc(CSCc2ccccc2)o1 | · | · | 5 | · | 4 | ·
COc1ccc(C(=O)NC(=S)Nc2cccc(S(=O)(=O)N3CCOCC3)c2)cc1 | -7 | -3% | -7 | 9 | -3 | 9
COc1ccc(-c2noc(CCC(=O)N3CCN(c4cccc(OC)c4)CC3)n2)cc1 | · | -4% | 102 | · | 44* | ·
O=C(O)[C@@H]1CCCC[C@@H]1C(=O)N1CCc2ccccc2C1CN1C(=O)c2ccccc2C1=O (stereo not given in full) | -5 | 2% | 39 | 2 | 1 | 1
